Laboratory results published in PubChem BioAssay (NCI).
Compounds without any hit were thinned out: in the full panel of roughly 83,000, 20% have a hit.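 Cell lines were cultured in 96-well plates, exposed to a single compound concentration, and assessed for percent growth 48 hours later.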 Active and inactive are the calls of the source.

The compounds below were run on SW-620 colon (assay: NCI-60 one-dose screen, 48 h (100 = growth as untreated, 0 = no growth, -100 = all killed)). Conditions: 10 µM unless noted.
Experimental: Growth inhibition of the SW-620 human tumor cell line is measured as a screen for anti-cancer activity. Cells are grown in 96 well plates and exposed to the test compound for 48 hours. Compounds are tested at a single concentration, which is 10^-5 M for most compounds. The reported endpoint is percent growth (GI% or GIPRCNT), where numbers from 0 - 100% represent growth inhibition, and numbers from -100% - 0 represent cell death. For example, a value of 40 represents 60% growth inhibition. A value of 0 means no net growth occurred over the course of the experiment. A value of -40 indicates 40% of cells at the beginning of the experiment died by the end of the experiment. A value of -100 means all cells are dead at the end of the experiment.
NCI-60 Human Tumor Cell Lines Screen was performed using the standard one-dose NCI protocol, which is described in more detail at https://dtp.cancer.gov/discovery_development/nci-60/default.htm.
Compounds with GIPRCNT values below 10 were considered active. Activity score was based on GIPRCNT using the following formula: […]
Score is 0 for GIPRCNT values of 100 or above, 50 for GIPRCNT values of 0, and 100 for GIPRCNT values of -100.

Compound	growth
COC(=O)c1c2c(n3ccc(C)cc13)C(=O)c1ccccc1C2=O	54.3% (inactive)
Cc1ccc(-c2nc(C(Cl)Cl)nc3cc(C)nn23)cc1	-28.5% (active)
O=c1[nH]c(-c2ccc(Cl)cc2)cn1-c1ccc(-n2cc(-c3ccc(Cl)cc3)[nH]c2=O)cc1	102% (inactive)
Clc1nn2c(Cn3cnc4c(NCc5ccccc5)ncnc43)nnc2c2ccccc12	48.2% (inactive)
CCn1cc(C(=O)N/N=C/c2ccc(Br)cc2)c(=O)c2cc(F)c(N3CCNC(C)C3)c(F)c21 (stereo not given)	-74.1% (active)
CN(C)c1ccc(-c2cc(-c3ccc(Nc4nc(Nc5ccc(Cl)cc5)nc(Nc5ccc(Cl)cc5)n4)cc3)nc(N)c2C#N)cc1	92.8% (inactive)
COC(=O)/C=C1/SC(=Nc2cccc(Cl)c2)N(CCc2c[nH]c3ccc(O)cc23)C1=O	0.219% (active)
CNCc1cccc2c1OCCOCCN(C)C(=O)CN(C)S(=O)(=O)c1ccc(cc1)-c1cnc(N)c(n1)C(=O)N2	-4.13% (active)
Cc1ccc(S(=O)(=O)n2cc(C3C(Cl)C(=O)N3c3ccc(N4CCOCC4=O)cc3)c3ccccc32)cc1 (stereo not given)	26.1% (inactive)
Cc1c2ccccc2nc2c1ccc1cccnc12	93% (inactive)
CCOC(=O)Cn1c(=O)c2c3ccccc3n(C)c2n2nnc(-c3ccccc3)c12	95.7% (inactive)
CCC/C(=N\NC(N)=O)C(OC)OC	110% (inactive)
CC1=NN(c2ccc(Cl)cc2)CC1(C)N=O (stereo not given)	43.7% (inactive)
COC(=O)c1nc(-c2ccccc2)oc1S(=O)(=O)N1CCC(C(N)=O)CC1	25.4% (inactive)
COc1cccc(/C=C/C(=O)c2cc3c(N)c(C(=O)Nc4ccccc4C)sc3nc2C)c1	1.68% (active)
Cc1ccc(/C=C/C(=O)c2ccc(NC(=O)CSc3nc4c([nH]3)c(=O)n(C)c(=O)n4C)cc2)c(C)c1	49% (inactive)
COc1ccc2c(c1)c(-c1nonc1-c1c[nH]c3ccc(Br)cc13)cn2C	33.7% (inactive)
CN1CCN(Cc2ccc(NC(=O)c3cncc(C#Cc4cncc5ncccc45)c3)cc2C(F)(F)F)CC1	-26.7% (active)
Cc1ccc(/C=C2\CN(C(=O)C(Cl)Cl)C/C(=C\c3ccc(C)cc3)C2=O)cc1	-66.6% (active)
C#CCn1cnc2c(Nc3cccc(NC(=O)CCl)c3)ncnc21	20.6% (inactive)

Compound	growth
O=C1N[C@@H]2[C@@H](O)[C@@H](O)[C@H](O)C[C@H]2c2cc3c(c(O)c21)OCCO3	4.85% (active)
Cc1ccc(C)c2c1C(O)(C#Cc1ccccc1)c1ccccc1C2(O)C#Cc1ccccc1 (stereo not given)	53.5% (inactive)
COc1ccc(C2C(C#N)=C(N)Oc3c2sc2c(Br)cccc32)cc1 (stereo not given)	32% (inactive)
Cc1[nH]c(C(=O)Nc2ccc(C(N)=O)cc2NC(C)C)c(Cl)c1Cl	96.1% (inactive)
N#Cc1c(NC(=O)c2cccs2)[n+]([O-])c2ccc(Cl)cc2[n+]1[O-]	85.3% (inactive)
O=C(NCc1ccc2c(c1)OCO2)NCC1CCCC(CNC(=O)NCc2ccc3c(c2)OCO3)C1 (stereo not given)	98% (inactive)
O=C(CN1CCN(c2cc3c(cc2F)c(=O)c(C(=O)O)cn3C2CC2)CC1)N/N=C/c1ccncc1	97.4% (inactive)
CC(C)(C)c1cc(C=Nc2cccc(C(F)(F)F)c2)c(O)c(C(C)(C)C)c1	101% (inactive)
Cc1ncc(C(=O)Nc2ccc(CN3CCN(C)CC3)c(C(F)(F)F)c2)cc1C#Cc1cnc(N)c2cnccc12	-55.3% (active)
CCOC(=O)NN1CC(O)=C(c2nc(-c3ccc(Br)cc3)cs2)C1=N	107% (inactive)
CSCCC(NC(=O)c1ccccc1)C(=O)N/N=C1\S/C(=C/c2ccc(Cl)cc2)C(=O)N1C (stereo not given)	93.5% (inactive)
c1ccc2cc(Cn3c[n+](Cc4ccc5ccccc5c4)c4ccccc43)ccc2c1	-3% (active)
COP(=O)(OC)c1nnn(-c2cccc([N+](=O)[O-])c2)c1C	100% (inactive)
Cn1c(=O)c2c(nc(NC3=NS(=O)(=O)c4ccccc43)n2Cc2ccccc2)n(C)c1=O	102% (inactive)
C=C1C(=O)O[C@H]2[C@H]1CC/C(COC(=O)NCc1ccc(Cn3c(=O)sn(-c4ccc(OC)cc4)c3=O)cc1)=C\CC[C@@]1(C)O[C@@H]21	-59.8% (active)
Cc1cccc(NC(=O)CSc2nc3ccc([N+](=O)[O-])cc3[nH]2)c1	97.9% (inactive)
COc1ccc(-c2ccc(=O)oc2C#Cc2cc(OC)c(OC)c(OC)c2)cc1O	-30.3% (active)
O=C(CCC(=O)c1nc2ncccc2[nH]1)NN1C(=O)CSC1c1ccc(Cl)cc1 (stereo not given)	81.4% (inactive)
COc1ccc(C2=NN(C(C)=O)C(c3ccc(Oc4ccnc5cc(Cl)ccc45)c(OC)c3)C2)cc1 (stereo not given)	74.3% (inactive)
CC(=O)N(Cc1ccccc1)c1nc2ccc(O)c(CN(C)C)c2s1	94.7% (inactive)
